Results from the supplement of paper PMC6555819.

What was measured:
Assay in all cases: PBM binding z-score (relative to random genomic background probes); higher = stronger binding; sequences stand for … in GC…GCGATTGACAGCGTAGAATGAAGG
[1] = test system: FXR:RXRa (NR concentration 270 nM, RXRa partner concentration 90 nM)
Outline: (§1)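 Custom Agilent 4×180K protein-binding microarrays carried double-stranded probes. Their 34-nt variable regions held direct-repeat seeds, single-nucleotide variants, half-site ablations and random human genomic background sequences. Arrays were incubated 1 h with ligand-free nuclear receptor dimers in PBS pH 7.4, 2% milk, 0.02% Triton X-100, 1 mM DTT, 0.2 mg/mL BSA and 0.4 mg/ml salmon testes DNA. Antibodies against each partner (one per run) detected binding, and scanned fluorescence was regression-normalized. Binding z-scores use random background probes as reference.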

[2] = test system: LXRa:RXRa (NR concentration 270 nM, RXRa partner concentration 90 nM)
Outline: as §1

[3] = test system: LXRa homodimer (NR concentration 270 nM)
Outline: as §1

[4] = test system: LXRb:RXRa (NR concentration 270 nM, RXRa partner concentration 90 nM)
Outline: as §1

[5] = test system: LXRb homodimer (NR concentration 270 nM)
Outline: as §1

[6] = test system: PPARa:RXRa (NR concentration 270 nM, RXRa partner concentration 90 nM)
Outline: as §1

[7] = test system: PPARg:RXRa (NR concentration 180 nM, RXRa partner concentration 90 nM)
Outline: as §1

[8] = test system: PPARg:RXRa 270nM:90nM, anti-RXR (NR concentration 270 nM, RXRa partner concentration 90 nM)
Outline: as §1

[9] = test system: PPARg:RXRa 30nM:10nM, anti-RXR (NR concentration 30 nM, RXRa partner concentration 10 nM)
Outline: as §1

[10] = test system: PPARg:RXRa 90nM:30nM, anti-RXR (NR concentration 90 nM, RXRa partner concentration 30 nM)
Outline: as §1

Row | Sequence | PBM binding z-score [1] | PBM binding z-score [2] | PBM binding z-score [3] | PBM binding z-score [4] | PBM binding z-score [5] | PBM binding z-score [6] | PBM binding z-score [7] | PBM binding z-score [8] | PBM binding z-score [9] | PBM binding z-score [10]
1 | CCCGAAAGGTCGGTTGAGGTGAGTATACGGATAA | 3.38 | 2.22 | 0.406 | 1.69 | 0.134 | 2.76 | 0.61 | 1.12 | 0.00163 | 0.671
2 | ATCTCTAGGTAAAGATAGTTCAGTGAGTGCAAAT | -0.0159 | 4.06 | 1.22 | 0.833 | 0.569 | 0.673 | 0.242 | 0.661 | 0.182 | 0.714
3 | CCTCGGAGGACAACAGGAGGTAAGAGCTGCCAGA | 0.127 | -0.463 | -0.208 | -0.701 | -0.983 | -0.345 | 0.154 | -0.624 | -0.764 | -0.831
4 | CTCGAAAGGTCGGTTGCGGTGAGTATACGGATAA | 2.08 | 1.5 | 0.16 | 1.38 | 0.241 | 2.17 | 0.168 | 0.893 | 0.195 | 0.654
5 | TCGACTAGGTTACCAATGGGGCATTCAGCTTTCT | 0.55 | 1.5 | -0.443 | 1.49 | -0.537 | 1.37 | 0.614 | 1.78 | 2.68 | 2.06
6 | TCTAGTTGGTCACGGAGGTCACACCCGACGGGTA | 3.19 | 3.31 | 2.4 | 3.2 | 0.762 | 3.73 | 3.54 | 4.03 | 3.5 | 3.66
7 | CATACTGGGCCAAAAAGGTCATTGATGCCGATAA | 3.78 | 4.56 | 3.26 | 4.16 | 0.973 | 4.63 | 2.82 | 3.82 | 1.24 | 3.11
8 | CGTCCAAGGTCAAGGTCCGTGAAAGAGACTCGAA | 7.33 | 5.22 | 0.155 | 3.84 | 0.0848 | 5.79 | 5.02 | 5.3 | 1.9 | 3.92
9 | TCTATTAGTTGAACGGCAACCGACGAGTCCGTTT | 0.294 | 0.618 | 0.311 | 0.621 | 0.735 | 0.859 | 0.133 | 1.87 | 3.63 | 2.83
10 | CATACTAGGTCAAGGTCAAAGTCGGTTTGTGCCA | 6.62 | 5.81 | 5.27 | 4.77 | 1.99 | 5.6 | 8.52 | 7.01 | 5.63 | 6.93
11 | ATCTCTAGGTCAAGATAGTTCAGTGAATGCAAAT | 3.96 | 6.31 | 4.48 | 3.62 | 1.93 | 4.23 | 4.92 | 4.63 | 2.03 | 3.66
12 | TCTGCTAGGTCAGTTGGTCAGGTAACGAGCTGCC | 1.03 | 0.456 | -0.298 | 0.248 | 0.236 | 1.48 | 0.452 | 1.74 | 1.15 | 1.3
13 | ATATGTTGGTTATCGGGTCATTCAGTTTGCGCAT | 2.39 | 2.42 | 1.49 | 2.76 | 1.77 | 2.86 | 1.7 | 2.19 | 0.577 | 1.65
14 | TCTCGGAGGACAGGAAAGGTCAGAGCTCGACATC | 2.63 | 3.06 | 1.44 | 2.83 | -0.216 | 3.23 | 0.566 | 2.15 | 2.51 | 1.96
15 | CCTGCTAGGTCCTGGTCAGCTAATCTACAGTATG | -0.334 | -0.452 | -0.575 | -0.318 | -1.07 | -0.283 | -0.294 | -0.442 | -0.574 | -0.403
16 | CGTCAAAGTTCAACTAAGGTAACGAAAAGCACGC | 7.29 | 6.07 | 3.55 | 3.97 | 2.13 | 5.07 | 4.84 | 5.42 | 2.21 | 4.48
17 | TCTAGTAGATCAGCAGGTTAAGAAAGCTGGCCAA | 0.258 | 0.127 | -0.552 | 0.373 | -0.762 | 0.734 | -0.257 | 1.37 | 2.66 | 2.06
18 | ATATGTAGGTTATAGGGTCATTCAGTTTGCGCAT | 4.47 | 4.26 | 2.22 | 3.98 | 1.38 | 5.36 | 7.99 | 7.04 | 5.54 | 7.25
19 | GCGACTGGGGAAAAGCAGGTTACCATAAGGTTGG | -0.282 | -0.412 | -0.496 | 0.0547 | -1.04 | 0.442 | 0.406 | 0.154 | -0.554 | 0.0241
20 | CCTAGCAGGCCAGGGGCACTCAAGCATTTCGCTT | -0.742 | -0.659 | -0.647 | -0.578 | -1.19 | -0.331 | -0.281 | -0.0349 | -0.949 | -0.765
21 | GCGACTGGGGCAACAGCAGGTTACCATAACTTAA | 0.03 | 1.28 | -0.408 | 0.734 | -0.94 | 1.25 | 1.43 | 1.47 | -0.0459 | 0.485
22 | GCTCGGATGACAAGGTCAGAGCTTTGTCCGTAGA | 0.982 | 1.15 | -0.396 | 0.805 | -1.32 | 1.93 | 0.116 | 0.444 | -0.707 | -0.161
